Glioma ERSR ind: induces the endoplasmic reticulum stress response in human glioma cells. AID 602332. 0.02% of 420,000 active. Potency, µM, usual class: activators. U87-MG GRP78 promoter luciferase reporter, 16 h; active = well fitted activation curve with a large enough effect; inconclusive = small, poorly fitted or top-dose-only effect; inactive = no such curve, though single readings can be large or run the other way; note: series mostly up to about 76 µM; nearly all actives have a fitted effect of over 35% in size
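Stably transfected U87-MG glioma cells carrying a GRP78-based luciferase sensor; 16 h compound incubation. Luminescence end-point read 10 min after Bright-Glo addition at room temperature.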
KCNH2 3.1 block: blocks the human KCNH2 3.1 channel isoform; U2OS KCNH2 3.1, thallium flux FluxOr; active compounds read low; activity change, % (tested at about 1.8 µM); 0.95% of 340,000 active;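 active = maximum activity change below -70%; inconclusive = maximum activity change from -70% to -50%; inactive = maximum activity change above -50%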;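 note: thallium influx rate constant from kinetic fluorescence after stimulation buffer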
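Thallium flux read-out: FluxOr dye with Red40 quencher in HBSS/HEPES, 45 min at RT. Rate constants from kinetic reads were normalized to positive and negative DMSO controls. Cells: U2OS virally expressing the 3.1 isoform.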
gsp antagonist: gsp mutant antagonism; gsp-mutant cells, cAMP HTRF, 30 min; Potency, µM (titrated, usually from 76.9 µM), actives largely listed as inhibitors; 0.4% of 340,000 active; calls by dose curve; cell line not stated here;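 note: intracellular cAMP measured with PDE inhibitor Ro 20-1724 present during compound exposure; nearly all actives have a fitted effect of over 65% in size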
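Cells in G418 medium, seeded 16-24 h, 37C; buffer exchange to DPBS + 1 mM CaCl2, 0.5 mM MgCl2, 0.05% BSA; cpds in DMSO + […] (300 uM stock), 30 min 37C; HTRF cAMP detection.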
KCNH2 WT inh: inhibitors of human wildtype KCNH2 potassium channel; Q12809; U2OS, BacMam KCNH2, thallium flux FluxOr; active compounds read low; activity change, % at 1.84 µM; 0.37% of 340,000 active;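 active = maximum activity change below -70%; inconclusive = maximum activity change between -70% and -50%; inactive = maximum activity change above -50%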
Target sequence (Q12809 whole entry, looked up): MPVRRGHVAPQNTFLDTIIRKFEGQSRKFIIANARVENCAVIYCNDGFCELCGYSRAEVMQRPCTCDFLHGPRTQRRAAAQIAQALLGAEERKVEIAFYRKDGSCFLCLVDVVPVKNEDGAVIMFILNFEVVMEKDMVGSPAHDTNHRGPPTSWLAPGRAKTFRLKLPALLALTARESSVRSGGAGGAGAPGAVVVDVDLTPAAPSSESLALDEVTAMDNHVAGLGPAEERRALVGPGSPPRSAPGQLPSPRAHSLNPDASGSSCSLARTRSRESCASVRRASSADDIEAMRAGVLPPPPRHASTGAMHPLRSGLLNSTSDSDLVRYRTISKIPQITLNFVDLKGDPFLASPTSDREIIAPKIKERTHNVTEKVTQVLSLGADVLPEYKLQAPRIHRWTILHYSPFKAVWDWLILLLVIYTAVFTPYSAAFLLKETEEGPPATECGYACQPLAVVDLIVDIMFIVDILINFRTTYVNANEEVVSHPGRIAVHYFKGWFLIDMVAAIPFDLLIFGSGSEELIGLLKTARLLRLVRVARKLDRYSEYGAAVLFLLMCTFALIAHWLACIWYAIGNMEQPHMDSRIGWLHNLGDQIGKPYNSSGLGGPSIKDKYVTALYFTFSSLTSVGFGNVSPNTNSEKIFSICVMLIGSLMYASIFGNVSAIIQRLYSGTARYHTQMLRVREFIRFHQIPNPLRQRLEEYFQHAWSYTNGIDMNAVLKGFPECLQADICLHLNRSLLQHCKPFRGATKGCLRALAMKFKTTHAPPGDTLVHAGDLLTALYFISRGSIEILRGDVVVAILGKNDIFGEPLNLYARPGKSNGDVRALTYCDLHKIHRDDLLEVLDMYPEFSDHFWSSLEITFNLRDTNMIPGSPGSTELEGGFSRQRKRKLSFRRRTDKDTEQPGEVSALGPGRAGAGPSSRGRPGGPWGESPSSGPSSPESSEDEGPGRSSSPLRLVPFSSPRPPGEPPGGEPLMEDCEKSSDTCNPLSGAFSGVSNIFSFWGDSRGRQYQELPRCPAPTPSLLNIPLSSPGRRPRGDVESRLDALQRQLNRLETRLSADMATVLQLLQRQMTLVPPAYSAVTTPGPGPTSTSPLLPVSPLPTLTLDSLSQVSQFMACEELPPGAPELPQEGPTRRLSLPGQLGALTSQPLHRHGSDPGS
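U2OS cells were transduced with wild-type KCNH2 virus (2.03 x 10^8 / mL) for 4 h at room temperature, then cultured overnight at 37 C. Thallium flux was read with FluxOr dye. Rate constants were normalized to DMSO controls.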
gsp ag: agonists of gsp mutant (McCune-Albright syndrome); Potency, µM (titrated, usually from 76.9 µM), actives largely listed as activators; gsp mutant cells, cAMP HTRF, 30 min; 0.13% of 340,000 active; AID 624287; active = well fitted activation curve with a large enough effect; inconclusive = small, poorly fitted or top-dose-only effect, or another doubt; inactive = no such curve, though single readings can be large or run the other way; cell line not stated here;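 note: phosphodiesterase inhibitor Ro 20-1724 added with compounds to block cAMP breakdown; nearly all actives have a fitted effect of over 60% in size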
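Cells stably selected in G418 were plated at 2000/well, grown 16-24 hr, then given compounds in DMSO with the PDE inhibitor […] (300 uM solution added) for 30 min at 37C; cAMP was read by HTRF.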
Akt phos inh: blocks phosphorylation of Akt | Neuro2A IGF-stimulated pAkt S473 HTRF, 20 min; active compounds read low | 0.32% of 360,000 active | activity change, % for hits at 50 µM | AID 651550; in the data active = activity change below about -80%; inconclusive = mostly about -51% to -80%
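Neuro2A cells (4,500/well, DMEM with 0.5% FBS) were treated with compound at a single 50 µM final concentration, stimulated with 6 nM IGF for 20 min at 37 °C, and lysed. Phospho-Akt Ser473 was read by HTRF as 665/615 ratio ×10^4.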
Hits are given with their value; i = inactive; ? = inconclusive; nt = not tested or not shown; ! = not confirmed by another sample; [ ] = dose if it differs, or a comment. Most compounds without a hit are left out; they make up all but 1.6% or so of the library.

SMILES | Glioma ERSR ind | KCNH2 3.1 block | gsp antagonist | KCNH2 WT inh | gsp ag | Akt phos inh
Cc1nc(NCc2c(F)cccc2F)sc1-c1ccn(CCN2CCOCC2)n1 | i | nt | nt | nt | nt | nt
CCc1ccccc1NS(=O)(=O)c1cc2c(cc1C)n(C)c(=O)c(=O)n2C | i | i | i | i | i | i
CC1(C)CCC(=O)N2CC[C@H]3C[C@H](OC(=O)Nc4ccc5c(c4)OCO5)C[C@@H]1[C@H]32 | i | -135.4 | i | i | i | i
COc1ccc(N2CCN(CCC(O)c3ccc4ccccc4c3)CC2)cc1 (stereo not given) | i | -103 | i | ? | i | i
Cc1cccc(-c2cc3nc(C)cc(C)n3n2)c1 | i | i | i | i | i[15.4 µM] | i
CC(C)(C)Cc1nnc(NC(=O)c2ccco2)s1 | i | i | i | i | i | i
CC(C)Cn1cnc2c(c(-c3ccccc3)c(-c3ccccc3)n2Cc2ccco2)c1=N | i | -101 | i | -74 | i | i
O=C(Nc1ccc(C(=O)c2ccccc2)cc1)c1ccccc1 | i | i | 39.8µM | i | i[15.4 µM] | i
O=C(NCC1Cc2cccc(-c3cccnc3)c2O1)c1cc(-c2ccccc2)n[nH]1 (stereo not given) | i | nt | nt | nt | nt | nt
CC(C)C1N(C(=O)N(C)C)CCN1S(=O)(=O)c1ccccc1 (stereo not given) | i | -141 | i | i | i[15.4 µM] | i
CC(C)NC(=O)CN1C(=O)COc2ccc(S(=O)(=O)N3CCCCCC3)cc21 | i | nt | nt | nt | nt | nt
COc1ccc(-c2nc(CNS(=O)(=O)c3ccc(OC)c(OC)c3)cs2)cc1 | i | -114 | i | i | i | i
CC(C)CCC(CCNCc1ccccn1)c1ccc(Cl)cc1 (stereo not given) | i | -91 | i | i | i | i
COc1ccc(/C=C/C(=O)Nc2ccc(N3CCOCC3)cc2)cc1 | i | i | i | i | i | i
O=c1nccc(NCc2ccco2)[nH]1 | i | i | i | i | i | -108%
OCCNc1nc(Nc2ccc(Br)cc2)nc2ccccc12 | ? | i | i | i | i[15.4 µM] | i
COc1ccc(C(=O)NC2CC2)cc1OC1CCN(Cc2ccc(Cl)cc2)CC1 | i | nt | i | -128.2 | i[15.4 µM] | i
O=C(O)COCCN1CCN([C@@H](c2ccccc2)c2ccc(Cl)cc2)CC1 | i | nt | nt | nt | nt | nt
NC(=O)c1ccccc1NC(=O)CN1CCN(Cc2ccccc2)CC1 | i | -76.7 | i | i | i | i
COc1ccccc1NC(=O)N1CCN(c2ccnc3cc(Cl)ccc23)CC1 | i | i | 35µM | i | i[15.4 µM] | i
COc1ccc(NC(=O)c2cc(-c3ccc(OC)c(OC)c3)on2)cc1OC | i | i | i | i | i | -88.2%
Nc1cc(=O)n(Cc2ccccc2)c(=O)n1-c1ccc(Cl)cc1 | i | i | i | i | i[15.4 µM] | i
O=C(NCc1ccccc1)c1cccc(OCC(=O)N2CCN(C(=O)c3ccco3)CC2)c1 | i | -96.6 | i | i | i | i
O=C(c1ccco1)N(Cc1cc2cc3c(cc2nc1N1CCOCC1)CCC3)CC1CCCO1 (stereo not given) | i | nt | nt | nt | nt | nt
CC(C)(C)c1nnc(N/N=C/c2cc(Br)ccc2O)n(N)c1=O | i | i | 28.2µM | i | i | i
SMILES | Glioma ERSR ind | KCNH2 3.1 block | gsp antagonist | KCNH2 WT inh | gsp ag | Akt phos inh
OCCN1CCN(C2Cc3cc(Cl)ccc3Sc3ccc(Cl)cc32)CC1 (stereo not given) (tested in a mixture with another compound) | i | i | i | i | i | i
c1ccc(-n2cnc3cc(NCc4ccccn4)ccc32)cc1 | i | i | i | i | i | i
COc1ccc(-c2cc(C(=O)NCc3ccc(Cl)cc3)no2)cc1OC | i | i | i | i | i | -92.4%
CC(C)(C)c1cc(O)c(C(C)(C)C)cc1O | 40µM! | nt | nt | nt | nt | nt
COc1cc2nc(N3CCCN(C)CC3)nc(NC3CCN(C)C3)c2cc1OC (stereo not given) | i | nt | nt | nt | nt | nt
N#Cc1ccc(-c2ccc(OCC(O)Cn3nnc4ccccc43)cc2)cc1 (stereo not given) | i | i | 31.6µM | i | i | i
Cc1ccc(C(=O)N2CCN(c3ccc(NC(=O)CSc4ccc(Cl)cc4)cc3)CC2)cc1 | i | -118 | i | -118 | i[15.4 µM] | i
O=C(COC(=O)C1CC2CCCC(C1)C2=O)Nc1nc(-c2ccc(F)c(F)c2)cs1 (stereo not given) | i | -94 | i | i | i | i

Compound activity from PubChem.
